# Measurements: article PMC7862700, “An all-to-all approach to the identification of sequence-specific readers for epigenetic DNA modifications on cytosine”
# Assays:
# Experiment in all cases: DAPPL (digital affinity profiling via proximity ligation, sequencing); 10 mM Tris-HCl pH 7.5, 50 mM NaCl, 1 mM DTT, 4% glycerol, room temperature, 30 min; GST-TFs on glutathione beads, 16-mer random dsDNA library, 0.1% formaldehyde crosslink after washing; high values mean tight binding
# FEV = target: T1, FEV (Homo sapiens, UniProt Q99581 1-238); conditions: protein: recombinant; tags: N-terminal GST; dsDNA, one strand shown
# T1 sequence: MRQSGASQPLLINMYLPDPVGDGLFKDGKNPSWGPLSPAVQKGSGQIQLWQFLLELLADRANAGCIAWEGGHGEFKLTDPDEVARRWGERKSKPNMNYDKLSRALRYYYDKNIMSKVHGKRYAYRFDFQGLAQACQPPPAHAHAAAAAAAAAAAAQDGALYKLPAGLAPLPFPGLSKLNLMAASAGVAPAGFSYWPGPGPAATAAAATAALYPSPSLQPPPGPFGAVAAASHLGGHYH
# Procedure, shortened: (§1)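 Human transcription factors fused to GST were expressed in yeast, captured on glutathione beads, given DNA barcodes and pooled with a GST-only negative control. Pools were incubated with 200 nmole of a 16-mer random double-stranded DNA library in Tris/NaCl/DTT/glycerol buffer at room temperature for 30 min. They were then washed, crosslinked with 0.1% formaldehyde, proximity-ligated (BsaI/T4 ligase, 1 h, 37 °C), PCR-amplified and sequenced on an Illumina NextSeq500. Binding signal is each 6-mer's read frequency for a factor divided by its frequency for the GST control.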
# ETV5 = ETV5 (Homo sapiens, UniProt P41161 1-510); conditions: protein: recombinant; tags: N-terminal GST; dsDNA, one strand shown
# Procedure, shortened: as §1
# HSF1 = HSF1 (Homo sapiens, UniProt Q00613 1-529); conditions: protein: recombinant; tags: N-terminal GST; chain copies: 3; dsDNA, one strand shown
# Procedure, shortened: as §1
# SPIC = target: T2, SPIC (Homo sapiens, UniProt Q8N5J4 1-248); conditions: protein: recombinant; tags: N-terminal GST; dsDNA, one strand shown
# T2 sequence: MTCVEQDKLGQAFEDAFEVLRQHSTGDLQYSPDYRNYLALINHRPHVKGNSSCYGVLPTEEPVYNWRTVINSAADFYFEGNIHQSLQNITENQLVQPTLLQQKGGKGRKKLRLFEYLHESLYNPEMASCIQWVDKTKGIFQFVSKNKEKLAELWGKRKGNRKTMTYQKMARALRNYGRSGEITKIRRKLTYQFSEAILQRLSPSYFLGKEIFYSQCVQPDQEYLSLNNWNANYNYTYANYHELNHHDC
# Procedure, shortened: as §1
# ELF4 = ELF4 (Homo sapiens, UniProt Q99607 1-663); conditions: protein: recombinant; tags: N-terminal GST; dsDNA, one strand shown
# Procedure, shortened: as §1
# ELK4 = target: T3, ELK4 (Homo sapiens, UniProt P28324-2 1-405); conditions: protein: recombinant; tags: N-terminal GST; dsDNA, one strand shown
# T3 sequence: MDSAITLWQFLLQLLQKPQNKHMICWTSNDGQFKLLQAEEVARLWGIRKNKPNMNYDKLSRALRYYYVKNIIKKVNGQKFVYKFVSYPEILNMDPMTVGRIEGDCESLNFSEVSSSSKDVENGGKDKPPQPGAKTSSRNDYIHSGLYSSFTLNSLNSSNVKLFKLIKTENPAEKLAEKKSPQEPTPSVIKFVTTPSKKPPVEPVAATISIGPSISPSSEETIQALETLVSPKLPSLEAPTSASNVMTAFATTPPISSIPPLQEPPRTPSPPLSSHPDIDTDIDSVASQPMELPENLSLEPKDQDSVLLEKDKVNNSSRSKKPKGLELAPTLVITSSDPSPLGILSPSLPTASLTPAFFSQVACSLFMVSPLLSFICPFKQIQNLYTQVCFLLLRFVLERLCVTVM
# Procedure, shortened: as §1
# ETV2 = target: T4, ETV2 (Homo sapiens, UniProt O00321 1-342); conditions: protein: recombinant; tags: N-terminal GST; dsDNA, one strand shown
# T4 sequence: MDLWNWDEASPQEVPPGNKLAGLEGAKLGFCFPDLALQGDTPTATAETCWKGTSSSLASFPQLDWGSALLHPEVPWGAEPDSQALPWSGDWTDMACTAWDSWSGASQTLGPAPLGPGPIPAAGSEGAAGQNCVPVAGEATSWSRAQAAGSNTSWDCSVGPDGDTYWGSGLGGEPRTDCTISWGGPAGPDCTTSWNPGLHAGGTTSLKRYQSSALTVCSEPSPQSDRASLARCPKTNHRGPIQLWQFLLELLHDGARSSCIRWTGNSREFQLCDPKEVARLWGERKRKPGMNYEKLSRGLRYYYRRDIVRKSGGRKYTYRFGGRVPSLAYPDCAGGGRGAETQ
# Procedure, shortened: as §1
# ELF3 = target: T5, ELF3 (Homo sapiens, UniProt P78545 1-371); conditions: protein: recombinant; tags: N-terminal GST; dsDNA, one strand shown
# T5 sequence: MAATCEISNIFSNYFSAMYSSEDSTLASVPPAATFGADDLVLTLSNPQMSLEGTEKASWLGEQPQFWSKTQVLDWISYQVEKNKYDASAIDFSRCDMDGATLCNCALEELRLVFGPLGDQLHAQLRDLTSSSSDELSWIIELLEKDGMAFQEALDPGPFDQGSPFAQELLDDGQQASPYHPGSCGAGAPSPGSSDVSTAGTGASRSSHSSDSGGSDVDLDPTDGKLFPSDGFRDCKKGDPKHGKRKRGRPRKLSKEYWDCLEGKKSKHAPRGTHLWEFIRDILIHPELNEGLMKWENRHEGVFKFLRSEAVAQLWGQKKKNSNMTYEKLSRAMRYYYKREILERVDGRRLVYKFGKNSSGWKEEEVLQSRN
# Procedure, shortened: as §1
# CRX = CRX (Homo sapiens, UniProt O43186 1-299); conditions: protein: recombinant; tags: N-terminal GST; dsDNA, one strand shown
# Procedure, shortened: as §1
# ETV1 = ETV1 (Homo sapiens, UniProt P50549 1-477); conditions: protein: recombinant; tags: N-terminal GST; dsDNA, one strand shown
# Procedure, shortened: as §1
# ERF = target: T6, ERF (Homo sapiens, UniProt P50548 1-548); conditions: protein: recombinant; tags: N-terminal GST; dsDNA, one strand shown
# T6 sequence: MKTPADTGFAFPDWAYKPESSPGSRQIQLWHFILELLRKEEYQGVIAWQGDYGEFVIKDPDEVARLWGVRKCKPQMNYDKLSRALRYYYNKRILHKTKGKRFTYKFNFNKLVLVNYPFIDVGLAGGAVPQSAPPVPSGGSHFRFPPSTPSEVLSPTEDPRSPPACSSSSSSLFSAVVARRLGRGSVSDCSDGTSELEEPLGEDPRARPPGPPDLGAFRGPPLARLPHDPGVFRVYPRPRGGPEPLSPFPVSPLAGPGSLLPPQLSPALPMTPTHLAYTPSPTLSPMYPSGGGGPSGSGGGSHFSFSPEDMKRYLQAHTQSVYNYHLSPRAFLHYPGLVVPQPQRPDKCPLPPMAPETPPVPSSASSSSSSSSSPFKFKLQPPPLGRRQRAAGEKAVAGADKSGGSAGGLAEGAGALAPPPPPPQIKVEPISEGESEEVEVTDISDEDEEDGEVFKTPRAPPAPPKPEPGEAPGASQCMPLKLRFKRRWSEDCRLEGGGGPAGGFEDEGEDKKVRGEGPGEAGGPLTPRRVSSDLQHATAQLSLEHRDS
# Procedure, shortened: as §1
# ETV3L = target: T7, ETV3L (Homo sapiens, UniProt Q6ZN32 1-361); conditions: protein: recombinant; tags: N-terminal GST; dsDNA, one strand shown
# T7 sequence: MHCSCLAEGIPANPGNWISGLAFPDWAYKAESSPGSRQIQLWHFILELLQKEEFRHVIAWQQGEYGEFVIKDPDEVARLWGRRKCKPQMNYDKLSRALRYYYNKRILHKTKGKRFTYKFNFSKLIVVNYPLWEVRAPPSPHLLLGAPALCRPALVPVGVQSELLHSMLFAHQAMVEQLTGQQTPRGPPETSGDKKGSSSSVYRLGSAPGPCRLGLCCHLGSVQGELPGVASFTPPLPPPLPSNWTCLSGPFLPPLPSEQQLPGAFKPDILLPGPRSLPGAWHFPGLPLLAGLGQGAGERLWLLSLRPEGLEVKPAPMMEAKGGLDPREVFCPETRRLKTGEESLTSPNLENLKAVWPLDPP
# Procedure, shortened: as §1
# ETS2 = target: T8, ETS2 (Homo sapiens, UniProt P15036 1-469); conditions: protein: recombinant; tags: N-terminal GST; dsDNA, one strand shown
# T8 sequence: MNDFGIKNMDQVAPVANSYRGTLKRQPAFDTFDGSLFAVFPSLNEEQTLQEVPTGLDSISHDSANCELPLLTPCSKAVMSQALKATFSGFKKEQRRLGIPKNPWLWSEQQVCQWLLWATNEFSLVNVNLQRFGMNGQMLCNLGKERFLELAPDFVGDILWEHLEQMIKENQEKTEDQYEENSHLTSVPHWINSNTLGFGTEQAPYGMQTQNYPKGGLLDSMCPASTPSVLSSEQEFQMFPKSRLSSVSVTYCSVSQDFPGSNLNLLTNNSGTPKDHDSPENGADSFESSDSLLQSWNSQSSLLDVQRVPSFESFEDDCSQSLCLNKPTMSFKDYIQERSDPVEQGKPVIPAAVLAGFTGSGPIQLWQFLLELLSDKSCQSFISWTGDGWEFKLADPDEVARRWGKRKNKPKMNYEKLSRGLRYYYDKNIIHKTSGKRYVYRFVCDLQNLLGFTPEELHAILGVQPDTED
# Procedure, shortened: as §1
# SPDEF = target: T9, SPDEF (Homo sapiens, UniProt O95238 1-335); conditions: protein: recombinant; tags: N-terminal GST; dsDNA, one strand shown
# T9 sequence: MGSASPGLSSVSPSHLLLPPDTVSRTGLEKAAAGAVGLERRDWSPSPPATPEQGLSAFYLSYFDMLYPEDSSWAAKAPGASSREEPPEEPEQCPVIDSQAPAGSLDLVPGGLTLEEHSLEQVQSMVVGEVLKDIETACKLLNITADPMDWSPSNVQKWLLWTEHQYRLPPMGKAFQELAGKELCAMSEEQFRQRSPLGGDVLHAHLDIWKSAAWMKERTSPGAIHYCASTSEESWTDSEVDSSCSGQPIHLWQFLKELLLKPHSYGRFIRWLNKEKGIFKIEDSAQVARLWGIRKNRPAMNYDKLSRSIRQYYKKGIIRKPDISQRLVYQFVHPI
# Procedure, shortened: as §1
# ETV7 = target: T10, ETV7 (Homo sapiens, UniProt Q9Y603 1-341); conditions: protein: recombinant; tags: N-terminal GST; dsDNA, one strand shown
# T10 sequence: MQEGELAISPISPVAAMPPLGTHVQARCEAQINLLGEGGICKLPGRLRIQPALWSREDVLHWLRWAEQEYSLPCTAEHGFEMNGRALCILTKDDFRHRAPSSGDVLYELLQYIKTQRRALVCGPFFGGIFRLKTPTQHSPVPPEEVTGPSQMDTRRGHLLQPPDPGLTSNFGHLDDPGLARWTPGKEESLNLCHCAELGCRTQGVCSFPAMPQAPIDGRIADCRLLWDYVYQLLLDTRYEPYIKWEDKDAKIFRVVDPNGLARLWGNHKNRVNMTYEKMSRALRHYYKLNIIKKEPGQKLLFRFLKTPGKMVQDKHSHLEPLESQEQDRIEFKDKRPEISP
# Procedure, shortened: as §1
# ELF5 = target: T11, ELF5 (Homo sapiens, UniProt Q9UKW6-2 1-255); conditions: protein: recombinant; tags: N-terminal GST; dsDNA, one strand shown
# T11 sequence: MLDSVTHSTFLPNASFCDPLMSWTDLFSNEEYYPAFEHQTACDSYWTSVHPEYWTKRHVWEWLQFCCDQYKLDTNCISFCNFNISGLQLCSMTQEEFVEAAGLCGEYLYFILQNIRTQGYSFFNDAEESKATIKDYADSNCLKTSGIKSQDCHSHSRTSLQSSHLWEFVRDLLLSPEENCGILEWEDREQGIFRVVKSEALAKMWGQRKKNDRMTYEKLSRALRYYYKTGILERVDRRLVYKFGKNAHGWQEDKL
# Procedure, shortened: as §1
# ETV3 = target: T12, ETV3 (Homo sapiens, UniProt P41162-2 1-143); conditions: protein: recombinant; tags: N-terminal GST; dsDNA, one strand shown
# T12 sequence: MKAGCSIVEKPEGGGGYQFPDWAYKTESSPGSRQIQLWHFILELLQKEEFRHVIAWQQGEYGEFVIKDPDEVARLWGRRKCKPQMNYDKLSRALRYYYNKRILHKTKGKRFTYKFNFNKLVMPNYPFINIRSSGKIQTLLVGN
# Procedure, shortened: as §1
# ETV6 = ETV6 (Homo sapiens, UniProt P41212 1-452); conditions: protein: recombinant; tags: N-terminal GST; dsDNA, one strand shown
# Procedure, shortened: as §1
# Chain of ETV5 (P41161 whole entry): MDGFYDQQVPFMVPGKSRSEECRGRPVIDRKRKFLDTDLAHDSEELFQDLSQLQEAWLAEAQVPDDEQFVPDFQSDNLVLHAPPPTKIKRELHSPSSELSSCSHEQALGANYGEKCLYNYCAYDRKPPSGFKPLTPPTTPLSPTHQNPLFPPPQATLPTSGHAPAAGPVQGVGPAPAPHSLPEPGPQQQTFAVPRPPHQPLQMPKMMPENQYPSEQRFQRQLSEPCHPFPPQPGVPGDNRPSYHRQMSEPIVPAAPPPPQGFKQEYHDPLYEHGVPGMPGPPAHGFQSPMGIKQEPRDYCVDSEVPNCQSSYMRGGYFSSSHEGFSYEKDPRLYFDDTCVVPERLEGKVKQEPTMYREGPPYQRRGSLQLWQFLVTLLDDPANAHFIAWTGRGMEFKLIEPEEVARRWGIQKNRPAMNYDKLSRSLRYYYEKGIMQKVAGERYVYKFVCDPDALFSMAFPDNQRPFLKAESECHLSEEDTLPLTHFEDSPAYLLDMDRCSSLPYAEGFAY
# Chain of HSF1 (Q00613 whole entry): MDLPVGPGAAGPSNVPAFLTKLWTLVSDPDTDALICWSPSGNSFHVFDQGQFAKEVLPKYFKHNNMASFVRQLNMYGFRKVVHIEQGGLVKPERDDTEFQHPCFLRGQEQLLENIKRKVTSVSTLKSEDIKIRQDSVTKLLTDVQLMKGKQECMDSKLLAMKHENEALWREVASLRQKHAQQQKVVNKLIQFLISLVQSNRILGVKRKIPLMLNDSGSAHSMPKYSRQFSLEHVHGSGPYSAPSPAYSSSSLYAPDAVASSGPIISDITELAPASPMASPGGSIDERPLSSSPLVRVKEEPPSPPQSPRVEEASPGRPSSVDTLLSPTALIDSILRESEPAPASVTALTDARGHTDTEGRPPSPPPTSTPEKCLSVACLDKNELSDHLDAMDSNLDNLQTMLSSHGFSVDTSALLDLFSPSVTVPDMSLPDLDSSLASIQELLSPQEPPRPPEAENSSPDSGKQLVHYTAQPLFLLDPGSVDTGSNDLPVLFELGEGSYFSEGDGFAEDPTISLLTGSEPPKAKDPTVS
# Chain of ETV6 (P41212 whole entry): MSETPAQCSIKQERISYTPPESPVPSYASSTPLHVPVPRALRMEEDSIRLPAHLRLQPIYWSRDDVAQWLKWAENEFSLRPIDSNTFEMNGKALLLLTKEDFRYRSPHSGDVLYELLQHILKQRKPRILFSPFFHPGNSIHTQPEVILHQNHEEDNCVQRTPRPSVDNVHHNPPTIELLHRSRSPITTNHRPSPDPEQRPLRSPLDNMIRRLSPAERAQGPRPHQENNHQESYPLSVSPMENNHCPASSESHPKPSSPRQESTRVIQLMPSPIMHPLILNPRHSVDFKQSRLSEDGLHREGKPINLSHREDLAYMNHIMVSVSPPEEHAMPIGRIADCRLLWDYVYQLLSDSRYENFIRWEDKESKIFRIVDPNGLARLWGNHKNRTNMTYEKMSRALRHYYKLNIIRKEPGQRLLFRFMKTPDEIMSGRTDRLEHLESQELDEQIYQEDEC
# Chain of CRX (O43186 whole entry): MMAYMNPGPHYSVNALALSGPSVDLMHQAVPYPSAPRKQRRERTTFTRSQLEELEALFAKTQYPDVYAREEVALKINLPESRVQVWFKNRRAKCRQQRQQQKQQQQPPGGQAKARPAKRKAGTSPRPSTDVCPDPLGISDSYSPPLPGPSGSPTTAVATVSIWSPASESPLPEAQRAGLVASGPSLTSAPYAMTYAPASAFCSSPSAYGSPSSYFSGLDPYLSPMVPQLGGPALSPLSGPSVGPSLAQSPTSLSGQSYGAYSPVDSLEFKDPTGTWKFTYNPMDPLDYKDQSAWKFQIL
# Chain of ETV1 (P50549 whole entry): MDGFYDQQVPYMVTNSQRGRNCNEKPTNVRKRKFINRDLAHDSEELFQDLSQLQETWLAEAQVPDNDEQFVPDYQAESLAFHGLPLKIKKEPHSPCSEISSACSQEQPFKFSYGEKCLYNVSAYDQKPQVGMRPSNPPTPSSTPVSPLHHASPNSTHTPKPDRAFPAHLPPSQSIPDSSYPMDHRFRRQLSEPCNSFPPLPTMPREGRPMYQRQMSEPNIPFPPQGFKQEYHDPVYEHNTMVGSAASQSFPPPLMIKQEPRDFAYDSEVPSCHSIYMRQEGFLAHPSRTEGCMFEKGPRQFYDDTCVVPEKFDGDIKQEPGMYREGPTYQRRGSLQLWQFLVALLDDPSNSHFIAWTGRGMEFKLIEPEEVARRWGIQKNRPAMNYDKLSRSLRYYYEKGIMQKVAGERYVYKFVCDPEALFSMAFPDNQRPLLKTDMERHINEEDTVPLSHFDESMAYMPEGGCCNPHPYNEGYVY
# Chain of ELF4 (Q99607 whole entry): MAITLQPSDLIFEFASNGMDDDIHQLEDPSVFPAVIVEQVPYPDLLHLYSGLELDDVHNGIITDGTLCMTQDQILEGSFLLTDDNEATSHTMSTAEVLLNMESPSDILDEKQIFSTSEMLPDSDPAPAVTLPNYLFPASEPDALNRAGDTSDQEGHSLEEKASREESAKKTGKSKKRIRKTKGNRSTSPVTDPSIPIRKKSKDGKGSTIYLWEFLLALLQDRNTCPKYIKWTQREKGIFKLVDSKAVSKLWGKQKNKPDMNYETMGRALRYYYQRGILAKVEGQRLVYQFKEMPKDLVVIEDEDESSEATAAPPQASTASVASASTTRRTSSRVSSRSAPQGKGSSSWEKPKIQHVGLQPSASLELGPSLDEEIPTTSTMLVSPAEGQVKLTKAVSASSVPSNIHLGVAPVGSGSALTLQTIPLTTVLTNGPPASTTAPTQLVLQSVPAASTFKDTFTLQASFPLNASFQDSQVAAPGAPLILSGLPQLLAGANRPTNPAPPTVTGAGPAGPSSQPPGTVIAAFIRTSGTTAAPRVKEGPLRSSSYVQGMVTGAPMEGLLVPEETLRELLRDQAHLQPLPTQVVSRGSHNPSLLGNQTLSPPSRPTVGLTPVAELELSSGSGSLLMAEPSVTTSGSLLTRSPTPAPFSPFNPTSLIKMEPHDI
sequence,measurement,setting,value
TCCAAC,binding signal,FEV,"1.21 fold enrichment (6-mer frequency, TF over GST control)"
same,binding signal,ETV5,"1.14 fold enrichment (6-mer frequency, TF over GST control)"
same,binding signal,HSF1,"1.11 fold enrichment (6-mer frequency, TF over GST control)"
same,binding signal,SPIC,"1.26 fold enrichment (6-mer frequency, TF over GST control)"
same,binding signal,ELF4,"1.24 fold enrichment (6-mer frequency, TF over GST control)"
same,binding signal,ELK4,"1.21 fold enrichment (6-mer frequency, TF over GST control)"
same,binding signal,ETV2,"1.22 fold enrichment (6-mer frequency, TF over GST control)"
same,binding signal,ELF3,"1.23 fold enrichment (6-mer frequency, TF over GST control)"
same,binding signal,CRX,"1.05 fold enrichment (6-mer frequency, TF over GST control)"
same,binding signal,ETV1,"1.2 fold enrichment (6-mer frequency, TF over GST control)"
same,binding signal,ERF,"1.2 fold enrichment (6-mer frequency, TF over GST control)"
same,binding signal,ETV3L,"1.18 fold enrichment (6-mer frequency, TF over GST control)"
same,binding signal,ETS2,"1.25 fold enrichment (6-mer frequency, TF over GST control)"
same,binding signal,SPDEF,"1.28 fold enrichment (6-mer frequency, TF over GST control)"
same,binding signal,ETV7,"1.32 fold enrichment (6-mer frequency, TF over GST control)"
same,binding signal,ELF5,"1.12 fold enrichment (6-mer frequency, TF over GST control)"
same,binding signal,ETV3,"1.2 fold enrichment (6-mer frequency, TF over GST control)"
same,binding signal,ETV6,"1.14 fold enrichment (6-mer frequency, TF over GST control)"
